Reference: ChEMBL document CHEMBL4513216, “Probing the Open Global Health Chemical Diversity Library for Multistage-Active Starting Points for Next-Generation Antimalarials” (ACS Infect Dis, 2020)
Screen size: about 65,000 compounds; about 2,100 (3.2%) showed an effect of 50% or more. The median lay at about -52%. For the sample, strong results were picked, then their nearest neighbours and some compounds at random.

System: Plasmodium falciparum
Test: Screen against P. falciparum Asexual Blood Stage (ABS), at 5uM
Format: functional, Dd2
Conditions: tested at 5 uM

Row | SMILES | INHIBITION
1 | CN(Cc1nccs1)c1nc(-c2ccccn2)nc2c1CCNCC2 | 83.7%
2 | CN1CCOCC2(CCCN(C(=O)Cc3ccncc3)C2)C1 (centres undefined) | -195%
3 | CCN1CCN(Cc2nc(CC(C)C)no2)CC1 | 34.7%
4 | CC(C)c1cc(N(C)Cc2cc(C3CC3)on2)n2nccc2n1 | 80.3%
5 | N#Cc1cccc(OC23CCCN(CC2)C3)c1 (centres undefined) | -31.3%
6 | CN1CCN([C@@H]2CN(C(=O)c3ccnnc3)[C@@H]3CCCO[C@H]23)CC1 | -103%
7 | CCN1CC(=O)NCC12CCN(C(=O)c1ccno1)C2 (centres undefined) | -7.44%
8 | CC(C)N(CCNC(=O)c1[nH]nc2ccc(I)cc12)C(C)C | 86.9%
9 | O=C1NCC2(CCCN(Cc3ccncc3)C2)Oc2ccccc21 (centres undefined) | -7.11%
10 | CCC(CC)C(=O)N1CCOC2(CNC2)C1 | -94.6%
11 | c1cc(CN2CCOCC3(CCNCC3)C2)ccn1 | -114%
12 | CCOC(=O)[C@@H]1[C@@H](c2ccccc2)CN2CCN(S(C)(=O)=O)C[C@H]12 | -73.1%
13 | COCC(=O)NC(C)Cc1ccc(Br)cc1 (centres undefined) | 17.4%
14 | Cc1cc(CN2CCc3nc(-c4ccncc4)nc(O)c3CC2)c(C)s1 | 91%
15 | c1ccc(CO[C@@H]2CN(Cc3cccnc3)[C@@H]3COC[C@@H]32)nc1 | -165%
16 | COc1cccc(CC(C)NC(=O)NCc2ccn(C)c2)c1 (centres undefined) | -91.8%
17 | CC(C)(C)n1ncc2c1NC(=O)CSC2c1ccc2c(c1)OCO2 (centres undefined) | -138%
18 | Cc1ccc(-c2cn3c(n2)CO[C@@H](CNCc2nccn2C)C3)cc1 | 87.4%
19 | c1ccc(CCN2C[C@@H]3OCCN(c4ncccn4)[C@@H]3C2)cc1 | -64.6%
20 | CC(C)(C)n1cc(C(=O)NCCCn2ccnc2)c2cccnc21 | -3.93%

Row | SMILES | INHIBITION
21 | CC(C)c1ccc(CN2CCC3(CCCN(c4nncs4)C3)C2)cc1 (centres undefined) | 73.6%
22 | O=C(c1onc2ccccc12)N1CCC2(CCCNC2)C1 (centres undefined) | -59.1%
23 | NC(=O)N1C[C@H]2CN(Cc3nccs3)C[C@H]2C1 | -12%
24 | Cc1ccc(N2C[C@@H]3CN(Cc4ccoc4)CCO[C@@H]3C2)nn1 | -14.1%
25 | COc1ccccc1OCCN(C)c1cc(C)nc(N)n1 | 70.2%
26 | Cc1ccnc(CC(C)N(C)Cc2ccc3c(c2)CCO3)c1 (centres undefined) | -33.2%
27 | CN1CCC(N2CCN3C(=O)NC[C@H]3C2)CC1 | -11%
28 | COc1ccccc1CCN[C@@H]1c2ccccc2C2(CCNCC2)[C@H]1O | 81.5%
29 | c1cnc(N2CCC3(CCCN(CC4CC4)C3)CC2)nc1 | 41.7%
30 | CCC(C)Oc1ccc(CNCCc2c[nH]cn2)cc1Cl (centres undefined) | 91.9%
31 | Fc1cccnc1O[C@@H]1CN(Cc2ccccn2)[C@@H]2CCCO[C@@H]21 | -14%
32 | Cc1cccc(CN2C(=O)CCC23CCNCC3)n1 | -102%
33 | CC(CNS(=O)(=O)c1cccc(Cl)c1)N1CCN(C)CC1 (centres undefined) | 78%
34 | c1cc(CN2CCOCC3(CCN(C4CCOCC4)C3)C2)ccn1 (centres undefined) | -38.5%
35 | CCOC(=O)CN1C[C@@H]2OCCN(c3ncc(F)cn3)[C@@H]2C1 | -17.5%
36 | CCN1CCC2(COCc3c(C)nc(N4CCOCC4)nc32)C1 (centres undefined) | -129%
37 | CC[C@H](C)[C@@H](CO)NC(C)Cc1ccc(C)cc1 (some centres undefined) | 31.8%
38 | Cc1nc(O)cc(CNC(=O)CC[C@@H]2CCCN3CCCC[C@H]23)n1 | -4.68%
39 | CNC(=O)[C@@H]1CN(Cc2ccccc2)C[C@H]1C(=O)c1ccc(F)cc1 | -109%
